Experimental data as given in PubChem BioAssay AID1159580 (chemical genetic matrix, 2015).
Screen size: about 5,500 compounds; about 2,000 (36%) were called active. Another 18% or so got no clear call; they are omitted. Cut-off read from the data, not from the text of the source: active = normalized growth mostly below about 0.91 (no sharp cut-off); inconclusive = no clear call, values can overlap the other calls; inactive = mostly above about 0.92. Some of the results follow.

Test: chemical genetic growth profiling, strain panel (AID 1159580);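 note: tested at 20 µM; growth read once vehicle control cultures reached saturation at 30 °C; 1 = growth at the plate median or of vehicle wells; lower values mean less growth of the strain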
Conditions: S. cerevisiae deletion strains, growth OD

Measured: normalized growth

CCN(CC)[N+]([O-])=NO
inactive: locus YHR030C, strain SLT2, stronger effect = lower value 0.974 | locus YHR079C, strain IRE1, stronger effect = lower value 0.986 | locus YJL095W, strain BCK1, stronger effect = lower value 0.987 | locus YJR066W, strain TOR1, stronger effect = lower value 0.931 | locus YLR113W, strain HOG1, stronger effect = lower value 0.961 | locus YNL183C, strain NPR1, stronger effect = lower value 0.935 | locus YOR231W, strain MKK1, stronger effect = lower value 0.966 | locus YPL256C, strain CLN2, stronger effect = lower value 0.951
